Results taken from PubChem BioAssay AID1850 (Southern Research Specialized Biocontainment Screening …, 2009).
Hit rate of the full screen: of about 310,000 compounds, about 1,000 (0.32%) were called active. These entries were drawn from the full list. Entries with a potency or affinity are not part of this list. A number with no mark means an inactive call. How the calls were made is not given here.

Test: Inhibition of PhoP regulon, Salmonella typhi GFP reporter cells, confirmation, 4 h (AID 1850);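 further: 0% = induced wells with vehicle and 100% = uninduced wells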
Conditions: Salmonella Typhi PhoP-promoter GFP reporter, fluorescence, at 50 µM, active compounds read high

Q: For `O=C(Nc1ccccc1)N1CCCN(Cc2ccccc2F)C1`, which inhibition is on record?
A: 14%

Q: For `O=C(Nc1ccc(Cl)cc1)N1CCCN(Cc2ccc(F)cc2)C1`, which inhibition is on record?
A: 0.26%

Q: For `CC1CN(c2oc(-c3ccco3)nc2C#N)CC(C)O1` (configuration not stated), which inhibition is on record?
A: 6.8%

Q: Which inhibition does the source give for `C/C(=N\N=C(N)N)c1cccc(Cl)c1` here?
A: 9.67%

Q: With `C/C(=N\N=C(N)N)c1ccc(Cl)cc1` as the molecule, how does the inhibition read?
A: -0.0633%

Q: Which inhibition does the source give for `O=C(CNS(=O)(=O)c1ccccc1)N1CCc2ccccc2C1` here?
A: -1%

Q: With `Cn1c(=O)c2c(nc(NCC3CCCO3)n2Cc2cccc(Br)c2)n(C)c1=O` (configuration not stated) as the molecule, how does the inhibition read?
A: 2.34%

Q: For `CN(C)S(=O)(=O)N1CCN(c2ccc([N+](=O)[O-])c(NC3CC3)c2)CC1`, which inhibition is on record?
A: -5.83%

Q: With `NC(=O)C[n+]1ccc(/C=N/O)cc1` as the molecule, how does the inhibition read?
A: -7.01%

Q: With `CC(C)(C)C(=O)C[n+]1ccc(C(N)=O)cc1` as the molecule, how does the inhibition read?
A: -7.77%

Q: With `CCN(CC)C(=O)C[n+]1ccc(C(N)=O)cc1` as the molecule, how does the inhibition read?
A: -3.67%

Q: Which inhibition does the source give for `CCCCCCCC[n+]1cccc(C(=O)N(CC)CC)c1` here?
A: -7.45%

Q: Which inhibition does the source give for `CN(C)C(=O)C[n+]1ccc(/C=N/O)cc1` here?
A: -5.57%

Q: With `CCCCCCCCCC[n+]1cccc(C(=O)N(CC)CC)c1` as the molecule, how does the inhibition read?
A: 8.08%

Q: With `O=C(c1ccc(F)cc1)N1CCN(C2CC3CCC2C3)CC1` (configuration not stated) as the molecule, how does the inhibition read?
A: -3.63%

Q: Which inhibition does the source give for `O=C(Nc1ccc2ccccc2n1)c1ccccc1Br` here?
A: -4.26%

Q: With `CCC(C)NC(=O)CCC(=O)NNc1nc2ccccc2c2nc(C)nn12` (configuration not stated) as the molecule, how does the inhibition read?
A: 10.9%

Q: With `CCn1cc(NC(=O)CCl)c(C)n1` as the molecule, how does the inhibition read?
A: -1.91%

Q: With `CC(C)(C)OC(=O)N1CCC(c2c(C(=O)NCC3CCN(C4CCCC4)C3)cnn2-c2ccccc2)CC1` (configuration not stated) as the molecule, how does the inhibition read?
A: 4.93%

Q: For `Oc1ccc(/C=N/Nc2nccnc2Cl)cc1`, which inhibition is on record?
A: -3.22%

Q: With `Oc1ccccc1/C=N/Nc1nccnc1Cl` as the molecule, how does the inhibition read?
A: -1.82%

Q: For `O=C(COc1ccc(Br)cc1)N(Cc1ccccc1)c1ccccn1`, which inhibition is on record?
A: 12.3%

Q: Which inhibition does the source give for `COc1ccc(NC(=O)CSCC(=O)N(C)CC(=O)Nc2ccc(Cl)c(C(F)(F)F)c2)cc1` here?
A: 5.95%

Q: Which inhibition does the source give for `O=C(CCN1C(=O)c2ccccc2S1(=O)=O)N1CCN(c2cccc(Cl)c2)CC1` here?
A: 0.17%

Q: With `O=C(N/N=C/c1ccc(O)c([N+](=O)[O-])c1)C(O)(c1ccccc1)c1ccccc1` as the molecule, how does the inhibition read?
A: 4.8%

Q: For `COc1cc(/C=N/NC(=O)c2ccc(C)nc2)cc([N+](=O)[O-])c1O`, which inhibition is on record?
A: 2.56%

Q: Which inhibition does the source give for `COc1cc([N+](=O)[O-])cc(/C=N/NC(=O)c2ccc(C)nc2)c1O` here?
A: 18.7%

Q: For `COc1cc([N+](=O)[O-])cc(/C=N/NC(=O)c2cncc(Br)c2)c1O`, which inhibition is on record?
A: 12.7%

Q: For `COc1cc([N+](=O)[O-])cc(/C=N/NC(=O)c2cc(C)nc3ccccc23)c1O`, which inhibition is on record?
A: 21.1%

Q: With `O=C(N/N=C/c1cc([N+](=O)[O-])ccc1O)Nc1ccccc1` as the molecule, how does the inhibition read?
A: 17.7%

Q: Which inhibition does the source give for `COc1cc(/C=N/NC(=O)c2cccnc2)ccc1OC(=O)c1ccc([N+](=O)[O-])cc1` here?
A: 5.86%

Q: For `O=C(N/N=C/c1cccc([N+](=O)[O-])c1O)C(O)(c1ccccc1)c1ccccc1`, which inhibition is on record?
A: 2.48%

Q: For `CCc1ccc(NC(=S)N(CCCN2CCN(C)CC2)Cc2cccs2)cc1`, which inhibition is on record?
A: 0.49%

Q: For `Cc1nnc(SCC(=O)c2c(N)n(Cc3ccccc3)c(=O)n(C)c2=O)n1C`, which inhibition is on record?
A: -13.4%

Q: For `CC(=O)N(c1ccccc1C)S(=O)(=O)c1ccc(Cl)cc1`, which inhibition is on record?
A: -12.6%

Q: For `O=C(Nc1ccccc1)c1ccc(=O)n(Cc2ccc(F)c(F)c2)c1`, which inhibition is on record?
A: -6.26%

Q: For `CCOC(=O)N1CCc2c(sc3c2c(=O)n(Cc2ccccc2)c(=O)n3Cc2ccc(C)cc2)C1`, which inhibition is on record?
A: -2.36%

Q: For `CSc1ccccc1C(=O)C1CCCN(C(=O)c2csnn2)C1` (configuration not stated), which inhibition is on record?
A: -11.4%

Q: Which inhibition does the source give for `COc1ccc(C(=O)NC2CC2)cc1OC1CCN(Cc2ccc(F)cc2Cl)CC1` here?
A: -3.14%

Q: With `CC(O)(C#CCN1CCCC1)c1ccccc1` (configuration not stated) as the molecule, how does the inhibition read?
A: -6.56%

Q: For `CCOC(=O)Cc1csc(NC(=O)c2sc3nc4ccc(C)cc4cc3c2N)n1`, which inhibition is on record?
A: -5.8%

Q: For `Cn1c(-c2ccc3c(c2)OCO3)cnc1NCc1cccc(Cl)c1`, which inhibition is on record?
A: 2.65%

Q: With `Cc1ccc(CNc2ncc(-c3ccc4c(c3)OCO4)n2C)cc1` as the molecule, how does the inhibition read?
A: -2.15%

Q: With `Cc1ccccc1Nc1nnc(SCC(=O)N(C)C2CCS(=O)(=O)C2)s1` (configuration not stated) as the molecule, how does the inhibition read?
A: -26.7%

Q: Which inhibition does the source give for `Cc1cccc(NC(=O)C2CCCN(S(=O)(=O)c3cccc4nsnc34)C2)c1` (configuration not stated) here?
A: 11%

Q: Which inhibition does the source give for `COc1ccc(NC(=O)C2CCCN(C(=O)Nc3ccc(OC)cc3)C2)cc1` (configuration not stated) here?
A: 13.2%

Q: With `O=C(NNc1ccccn1)C(=O)NNS(=O)(=O)c1ccc(F)cc1` as the molecule, how does the inhibition read?
A: -7.54%

Q: Which inhibition does the source give for `Cc1ccc(S(=O)(=O)NNC(=O)C(=O)NNc2ccccn2)cc1` here?
A: 1.07%

Q: With `CCOc1ccc2c(c1)OC(c1ccc(C)cc1)(C(F)(F)F)NC2=O` (configuration not stated) as the molecule, how does the inhibition read?
A: 2.02%

Q: For `COC(=O)c1c(NC(=O)CSc2nnc(Cn3nnc4ccccc43)n2C)sc(C)c1C`, which inhibition is on record?
A: 8.24%

Q: With `Cc1sc2nc(CSc3nc4ccccc4s3)[nH]c(=O)c2c1C` as the molecule, how does the inhibition read?
A: -8.83%

Q: With `COc1ccc(NS(=O)(=O)c2cc(OC)ccc2OC)cc1` as the molecule, how does the inhibition read?
A: -1.85%

Q: With `CC(=O)NC1Sc2ccccc2N=C1c1ccccc1` (configuration not stated) as the molecule, how does the inhibition read?
A: -15.8%

Q: Which inhibition does the source give for `Fc1ccccc1C1CC(c2ccco2)=Nc2ccccc2S1` (configuration not stated) here?
A: 9.62%

Q: For `Cc1ccc(Cl)cc1N(CC(=O)N1CCCCCC1)S(C)(=O)=O`, which inhibition is on record?
A: -3.02%

Q: For `CCOc1cccc(CN2CCN(c3cccc(C(F)(F)F)c3)CC2)c1O`, which inhibition is on record?
A: -5.55%

Q: For `CCCOCc1ccc(O)c2ncccc12`, which inhibition is on record?
A: 16.8%

Q: Which inhibition does the source give for `O=[N+]([O-])c1cc(CN2CCN(c3ccccc3)CC2)c(O)c2ncccc12` here?
A: 4.63%

Q: With `O=S(=O)(c1ccc(Cl)cc1)N1CCN(Cc2ccc(O)c3ncccc23)CC1` as the molecule, how does the inhibition read?
A: -17.9%

Q: For `Oc1ccc(CN2CCCCC2)c2cccnc12`, which inhibition is on record?
A: -7.91%

Q: With `c1ccc(N2CCN(Cc3ccnc4ccccc34)CC2)cc1` as the molecule, how does the inhibition read?
A: -4.89%

Q: With `Oc1ccc2ccccc2c1CN1CCN(c2ccccc2)CC1` as the molecule, how does the inhibition read?
A: 2.7%

Q: For `CC(C)COCc1ccc(O)c2ncccc12`, which inhibition is on record?
A: 1.72%

Q: For `O=C(N/C(=C/c1ccco1)C(=O)N1CCOCC1)c1ccccc1Br`, which inhibition is on record?
A: 7.88%

Q: For `O=C(NC1CCCCC1)C(c1ccncc1)N(Cc1ccc(F)cc1)C(=O)c1ccccn1` (configuration not stated), which inhibition is on record?
A: -1.84%

Q: For `CN(C)CC(O)COc1cc2ccccc2cc1C(=O)N1CCCCC1` (configuration not stated), which inhibition is on record?
A: 9.49%

Q: For `CCCCCCCC(=O)Nc1ccc(S(=O)(=O)Nc2nccs2)cc1`, which inhibition is on record?
A: -7.23%

Q: Which inhibition does the source give for `O=C1CSC(c2cccc([N+](=O)[O-])c2)N1CCN1CCCCC1` (configuration not stated) here?
A: -7.55%

Q: Which inhibition does the source give for `CC(=O)c1c(N2CCOCC2)nc(=S)n(-c2ccc([N+](=O)[O-])cc2)c1C` here?
A: 3.58%

Q: Which inhibition does the source give for `Cc1cc(/C([O-])=C(/C(=S)Nc2ccc(F)cc2)[n+]2ccccc2)c(C)n1Cc1ccccc1Cl` here?
A: -18.8%

Q: Which inhibition does the source give for `OCCN1CCN(c2ncnc3scc(-c4ccc(F)cc4)c23)CC1` here?
A: 4.62%

Q: With `OCc1ccc(O)c2ncccc12` as the molecule, how does the inhibition read?
A: 0.16%

Q: For `COc1ccccc1N1CCN(Cc2ccc(OC)c(OC)c2OC)CC1`, which inhibition is on record?
A: 5.73%

Q: Which inhibition does the source give for `COc1ccccc1N1CCN(Cc2cc(Br)c(O)c3ncccc23)CC1` here?
A: 3.41%

Q: With `Oc1ccc(CN2CCc3ccccc3C2)c2cccnc12` as the molecule, how does the inhibition read?
A: -5.43%

Q: For `COCCn1cnc2c1c(=O)n(CC(=O)OCC(=O)NCCCc1ccccc1)c(=O)n2Cc1ccccc1`, which inhibition is on record?
A: 5.65%

Q: With `Cc1nc2cc(NC(=O)c3ccc(S(=O)(=O)N(C)c4ccccc4)cc3)ccc2o1` as the molecule, how does the inhibition read?
A: -24.8%

Q: Which inhibition does the source give for `CC(C)NC(=O)CCCc1ccccc1` here?
A: -2.72%

Q: For `CC[n+]1c(/C=C/Nc2ccccc2)sc2ccccc21`, which inhibition is on record?
A: 11.1%

Q: Which inhibition does the source give for `CN(C)c1ccc(/C=C/C=C/c2sc3ccccc3[n+]2C)cc1` here?
A: 14.1%

Q: Which inhibition does the source give for `CC[n+]1c(/C=C(\C)SC)sc2ccccc21` here?
A: 8.28%

Q: With `CC[n+]1c(/C=C/C=C/N(C(C)=O)c2ccccc2)sc2ccccc21` as the molecule, how does the inhibition read?
A: -299%

Q: For `CC[n+]1c(/C=C(/C)SC)sc2ccccc21`, which inhibition is on record?
A: -5.74%

Q: With `CCN1/C(=C/C=C/C=C/C=C/c2sc3ccccc3[n+]2CC)Sc2ccccc21` as the molecule, how does the inhibition read?
A: 5.61%

Q: Which inhibition does the source give for `COc1ccc(/C=C/C2=CCN(Cc3ccc(OC)cc3)CC2)cc1` here?
A: 5.66%

Q: With `COc1ccc(CN2CC(C(N)=O)Oc3ccccc32)cc1F` (configuration not stated) as the molecule, how does the inhibition read?
A: -14.6%

Q: For `Cc1ccccc1C(=O)Nc1c(C(=O)N2CCCC2)cnn1-c1ccccc1`, which inhibition is on record?
A: -11.9%

Q: For `CN(C)S(=O)(=O)c1ccc(NC(=O)COC(=O)CC2CC3CCC2C3)cc1` (configuration not stated), which inhibition is on record?
A: -11.3%

Q: With `Cc1ccc(C)n1-c1ccccc1N` as the molecule, how does the inhibition read?
A: 7.67%

Q: For `C/C(CC(=O)NC1C2CC3CC(C2)CC1C3)=N\NC(=O)Cc1cccs1` (configuration not stated), which inhibition is on record?
A: 5.86%

Q: Which inhibition does the source give for `CC(=O)c1coc2c1cc(O)c1ccccc12` here?
A: -10.2%

Q: With `CC(=O)Oc1c(C)cc(O)c2ccccc12` as the molecule, how does the inhibition read?
A: -6.69%

Q: With `COc1ccc2[nH]cc(C(=O)CN3CCCC(C)(C)C3)c2c1` as the molecule, how does the inhibition read?
A: 12.1%

Q: With `CCOC(=O)CCNC(=O)Nc1ccc2nc(C)n(Cc3ccccc3Cl)c(=O)c2c1` as the molecule, how does the inhibition read?
A: 12%

Q: For `CC(=O)N(Cc1cc2cc(C)c(C)cc2n2nnnc12)CC1COCCO1` (configuration not stated), which inhibition is on record?
A: -4%

Q: With `CC(C)N(Cc1nc(-c2ccccc2)no1)C(=O)c1ccc2c(c1)OCO2` as the molecule, how does the inhibition read?
A: 1.2%

Q: Which inhibition does the source give for `COc1ccc(CCC(=O)NCCOc2ccc(Cl)cc2)cc1` here?
A: -4.36%
